# Experimental data as given in the supplement of paper PMC8728848.
# Only a selection was taken, and the strongest signals are over-represented in it overall.
# B1: Epa1-NP-mutant-E227A (Candida glabrata), Q6VBJ0 (protein)
# chain: MILNPALFLNKCVCIYTTLILLLLTNGGYATSSNDISLASKDPTTFPLGCSPDITTPKKGLSMELYSYDFRKKGSYPCWDAAYLDPNYPRTGYKSHRLLAKVDGVTGNINFYYHATKGCTPQLGHLPASYNYPKPLTMTNFTMLLYGYFRPKVTGFHTFTISADDLLFVNFGAGNAFDCCRRDSSADHFGNYQAYAIWGSKTAKDELTVHLDAGVYYPIRLFYNNRAYDGALSFTFKTESNENTVSDFSEYFFSLDDTEEGCPGLISYDSSCASVKTSKIIGIDYHTETPNENLVPITKTIYHLGIPCTGTTTTPLCGSGFYDPLANKCVTINTSSTSSVTKTTSHTTSKEVSFHSSISSQKTLIPKSIPSPYGPIKSQSIPTEMETSSEISSSEYAFSDVISTPSHSPYTKKHSSLNSSSYTSTVIHSLTSYSISQGIFSTSLSEQNITSKSSTDKFSTATSMSNNITQSSIIISQFSTNNENYTTTSMHTSSDKISTETLNNSISTTTSILFSNSSTILKNNTTIISSDKDTHYHPVNPTIVCSTNKTEIICASITQPSISNSNNHWSSSVLKFNSTTVRSTLPSSAGSNETSINVPFSSSTESNTSTSSTSTSNSKMVRSTLPSSAGSNETSISVPFSSSTESNTSTSSTSTSNSKMVRSTLPSSAGSNETSINVPFSSSTESNTSTSSTSTSNSKTVRSTPFSSAGIIMTSLSQRNNKSASSYASSNSKCYNTADSCRKVHSTPSYLLTSSYTSEGVDYDCSLVSTKLKINDTNCVNNKHTTKSCLKTSVTTTIPTLEIKTARKSSSNTIGLHSYPTSSPNKSISSAPIIGYISSFKTIKTASPSYQTSDLTTITTITSLNNPGSTAVENTHESNDKSRKTSSNDISSKHSVIKETKDAVESSNKSHQTNTLKCSSIIIASSSHNSYESLGGTTLTLTLSKVYSPQNNDTLPFLEISEVNPSRTVLPESSKMMQYLTSTEERNKTARNTIATNIVSISTFHFEGEGNAIRMGYTQLLLMLIGIIVMNIGT
# Tests used:
# Assay in all cases: glycan array binding signal (z-score within array); higher = stronger binding
# Conditions in all cases: glycan notation: IUPAC condensed, linker removed; mutation: E227A
# [1] = molecular target: Fuc(a1-2)Gal(b1-3)GalNAc(a1-3)[Fuc(a1-2)]Gal(b1-4)Glc
# In short: (§1)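 From the Consortium for Functional Glycomics database, 3228 arrays were curated, keeping only those whose protein sequence was available. Binding is given as a within-array Z-score averaged across arrays sharing a protein sequence and across linkers. Negative Z-scores can be read as non-binding.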
# [2] = molecular target: Fuc(a1-2)Gal(b1-3)GlcNAc(b1-3)[Gal(b1-4)GlcNAc(b1-6)]Gal(b1-4)Glc
# In short: as §1
# [3] = molecular target: Fuc(a1-2)Gal(b1-3)[Fuc(a1-4)]GlcNAc(b1-2)Man(a1-3)[Fuc(a1-2)Gal(b1-3)[Fuc(a1-4)]GlcNAc(b1-2)Man(a1-3)]Man(b1-4)GlcNAc(b1-4)GlcNAc
# In short: as §1
# [4] = molecular target: Fuc(a1-2)Gal(b1-4)Fuc(a1-3)]GlcNAc(b1-2)Man(a1-3)[Fuc(a1-2)Gal(b1-4)[Fuc(a1-3)]GlcNAc(b1-2)Man(a1-6)]Man(b1-4)GlcNAc(b1-4)GlcNAc
# In short: as §1
# [5] = molecular target: Fuc(a1-2)[Gal(a1-3)]Gal(b1-3)GlcNAc(b1-3)GalNAc
# In short: as §1
# [6] = molecular target: Fuc(a1-2)[Gal(a1-3)]Gal(b1-4)[Fuc(a1-3)]GlcNAc(b1-3)GalNAc
# In short: as §1
# [7] = molecular target: Fuc(a1-2)[Gal(a1-4)]Gal(b1-4)GlcNAc
# In short: as §1
# [8] = molecular target: Fuc(a1-2)[GalNAc(a1-3)]Gal(b1-3)GlcNAc(b1-3)GalNAc
# In short: as §1
# [9] = molecular target: Fuc(a1-2)[GalNAc(a1-3)]Gal(b1-4)[Fuc(a1-3)]GlcNAc
# In short: as §1
# [10] = molecular target: Fuc(a1-2)[GalNAc(b1-3)]Gal
# In short: as §1
# [11] = molecular target: Fuc(a1-3)[Gal(b1-4)]GlcNAc6S
# In short: as §1
# [12] = molecular target: Fuc(a1-3)[Gal3S(b1-4)]Glc
# In short: as §1
# Gal(b1-2)Gal = molecular target: Gal(b1-2)Gal
# In short: as §1
# Gal(b1-3)Gal(b1-4)GlcNAc = molecular target: Gal(b1-3)Gal(b1-4)GlcNAc
# In short: as §1
# Gal(b1-3)GalNAc = molecular target: Gal(b1-3)GalNAc
# In short: as §1
# [13] = molecular target: Gal(b1-3)GalNAc(b1-4)Gal(b1-4)Glc
# In short: as §1
# [14] = molecular target: Gal(b1-3)GlcNAc(a1-6)Gal(b1-4)GlcNAc
# In short: as §1
# [15] = molecular target: Gal(b1-3)GlcNAc(b1-6)Gal(b1-4)GlcNAc
# In short: as §1
# Gal(b1-3)GlcNAc6S = molecular target: Gal(b1-3)GlcNAc6S
# In short: as §1
# Gal(b1-4)Glc = molecular target: Gal(b1-4)Glc
# In short: as §1
# [16] = molecular target: Gal(b1-4)GlcNAc(b1-3)Gal(b1-4)GlcNAc(b1-3)Gal(b1-4)GlcNAc(b1-2)Man(a1-3)[Gal(b1-4)GlcNAc(b1-3)Gal(b1-4)GlcNAc(b1-3)Gal(b1-4)GlcNAc(b1-2)Man(a1-6)]Man(b1-4)GlcNAc(b1-4)GlcNAc
# In short: as §1
# [17] = molecular target: Gal(b1-4)GlcNAc(b1-3)Gal(b1-4)GlcNAc(b1-3)Gal(b1-4)GlcNAc(b1-2)[Gal(b1-4)GlcNAc(b1-3)Gal(b1-4)GlcNAc(b1-3)Gal(b1-4)GlcNAc(b1-6)]Man(a1-6)[Gal(b1-4)GlcNAc(b1-3)Gal(b1-4)GlcNAc(b1-3)Gal(b1-4)GlcNAc(b1-2)Man(a1-3)]Man(b1-4)GlcNAc(b1-4)[Fuc(a1-6)]GlcNAc
# In short: as §1
# [18] = molecular target: Gal(b1-4)GlcNAc(b1-6)[Gal(b1-3)]GalNAc
# In short: as §1
# Gal3S(b1-4)Glc = molecular target: Gal3S(b1-4)Glc
# In short: as §1
# Gal6S(b1-3)GlcNAc6S = molecular target: Gal6S(b1-3)GlcNAc6S
# In short: as §1
# Gal6S(b1-4)Glc = molecular target: Gal6S(b1-4)Glc
# In short: as §1
# Gal6S(b1-4)Glc6S = molecular target: Gal6S(b1-4)Glc6S
# In short: as §1
# Gal6S(b1-4)GlcNAc = molecular target: Gal6S(b1-4)GlcNAc
# In short: as §1
# Gal6S(b1-4)GlcNAc6S = molecular target: Gal6S(b1-4)GlcNAc6S
# In short: as §1
# GalNAc(b1-4)GlcNAc6S = molecular target: GalNAc(b1-4)GlcNAc6S
# In short: as §1
# GalNAc4S6S(b1-4)GlcNAc = molecular target: GalNAc4S6S(b1-4)GlcNAc
# In short: as §1
# Glc(a1-6)Glc(a1-6)Glc = molecular target: Glc(a1-6)Glc(a1-6)Glc
# In short: as §1
# [19] = molecular target: GlcNAc(a1-4)Gal(b1-4)GlcNAc
# In short: as §1
# [20] = molecular target: GlcNAc(a1-4)Gal(b1-4)GlcNAc(b1-3)Gal(b1-4)Glc
# In short: as §1
# [21] = molecular target: GlcNAc(b1-2)Man(a1-3)[GlcNAc(b1-2)Man(a1-6)]Man(b1-4)GlcNAc(b1-4)GlcNAc
# In short: as §1
# GlcNAc(b1-3)Fuc = molecular target: GlcNAc(b1-3)Fuc
# In short: as §1
# [22] = molecular target: GlcNAc(b1-3)Gal(b1-3)GalNAc
# In short: as §1
# [23] = molecular target: GlcNAc(b1-3)Gal(b1-4)GlcNAc(b1-3)Gal(b1-4)GlcNAc(b1-2)[GlcNAc(b1-3)Gal(b1-4)GlcNAc(b1-3)Gal(b1-4)GlcNAc(b1-6)]Man(a1-6)[GlcNAc(b1-3)Gal(b1-4)GlcNAc(b1-3)Gal(b1-4)GlcNAc(b1-2)Man(a1-3)]Man(b1-4)GlcNAc(b1-4)[Fuc(a1-6)]GlcNAc
# In short: as §1
# [24] = molecular target: GlcNAc(b1-3)Gal(b1-4)GlcNAc(b1-6)[GlcNAc(b1-3)Gal(b1-3)]GalNAc
# In short: as §1
# GlcNAc(b1-3)GalNAc = molecular target: GlcNAc(b1-3)GalNAc
# In short: as §1
# [25] = molecular target: Man(a1-2)Man(a1-3)[Man(a1-2)Man(a1-6)]Man
# In short: as §1
# [26] = molecular target: Man(a1-2)Man(a1-3)[Man(a1-6)]Man(a1-6)[Man(a1-2)Man(a1-3)]Man(b1-4)GlcNAc(b1-4)GlcNAc
# In short: as §1
# [27] = molecular target: Man(a1-3)[Man(a1-6)]Man(a1-6)[Man(a1-3)]Man
# In short: as §1
# [28] = molecular target: Neu5Ac(a2-3)Gal(b1-3)[Fuc(a1-4)]GlcNAc
# In short: as §1
# [29] = molecular target: Neu5Ac(a2-3)Gal(b1-3)]Neu5Ac(a2-3)Gal(b1-4)]GlcNAc
# In short: as §1
# [30] = molecular target: Neu5Ac(a2-3)Gal(b1-4)GlcNAc(b1-3)Gal(b1-4)GlcNAc(b1-3)Gal(b1-4)GlcNAc
# In short: as §1
# [31] = molecular target: Neu5Ac(a2-3)Gal(b1-4)[Fuc(a1-3)]GlcNAc(b1-3)GalNAc
# In short: as §1
# [32] = molecular target: Neu5Ac(a2-3)Gal(b1-4)[Fuc(a1-3)]GlcNAc(b1-6)[Neu5Ac(a2-3)Gal(b1-3)]GalNAc
# In short: as §1
# [33] = molecular target: Neu5Ac(a2-6)Gal(b1-4)GlcNAc(b1-2)Man(a1-3)Man(b1-4)GlcNAc(b1-4)GlcNAc
# In short: as §1
# [34] = molecular target: Neu5Ac(a2-6)Gal(b1-4)GlcNAc(b1-2)Man(a1-6)[Man(a1-3)]Man(b1-4)GlcNAc(b1-4)GlcNAc
# In short: as §1
# [35] = molecular target: Neu5Ac(a2-6)Gal(b1-4)GlcNAc(b1-3)Gal(b1-4)GlcNAc(b1-6)[Gal(b1-3)]GalNAc
# In short: as §1
# [36] = molecular target: Neu5Ac(a2-8)Neu5Ac(a2-8)Neu5Ac(a2-3)[Gal(b1-3)GalNAc(b1-4)]Gal(b1-4)Glc
# In short: as §1
binder,measurement,setting,value
B1,glycan array binding signal (z-score),[1],-0.214
same,glycan array binding signal (z-score),[2],-0.138
same,glycan array binding signal (z-score),[3],-0.162
same,glycan array binding signal (z-score),[4],-0.184
same,glycan array binding signal (z-score),[5],-0.204
same,glycan array binding signal (z-score),[6],-0.168
same,glycan array binding signal (z-score),[7],-0.221
same,glycan array binding signal (z-score),[8],-0.197
same,glycan array binding signal (z-score),[9],-0.13
same,glycan array binding signal (z-score),[10],-0.161
same,glycan array binding signal (z-score),[11],-0.143
same,glycan array binding signal (z-score),[12],-0.172
same,glycan array binding signal (z-score),Gal(b1-2)Gal,-0.041
same,glycan array binding signal (z-score),Gal(b1-3)Gal(b1-4)GlcNAc,2.03
same,glycan array binding signal (z-score),Gal(b1-3)GalNAc,1.28
same,glycan array binding signal (z-score),[13],3.42
same,glycan array binding signal (z-score),[14],-0.057
same,glycan array binding signal (z-score),[15],7.88
same,glycan array binding signal (z-score),Gal(b1-3)GlcNAc6S,1.37
same,glycan array binding signal (z-score),Gal(b1-4)Glc,-0.13
same,glycan array binding signal (z-score),[16],0.626
same,glycan array binding signal (z-score),[17],1.15
same,glycan array binding signal (z-score),[18],1.27
same,glycan array binding signal (z-score),Gal3S(b1-4)Glc,-0.193
same,glycan array binding signal (z-score),Gal6S(b1-3)GlcNAc6S,1.88
same,glycan array binding signal (z-score),Gal6S(b1-4)Glc,4.56
same,glycan array binding signal (z-score),Gal6S(b1-4)Glc6S,6.39
same,glycan array binding signal (z-score),Gal6S(b1-4)GlcNAc,5.93
same,glycan array binding signal (z-score),Gal6S(b1-4)GlcNAc6S,15.2
same,glycan array binding signal (z-score),GalNAc(b1-4)GlcNAc6S,-0.184
same,glycan array binding signal (z-score),GalNAc4S6S(b1-4)GlcNAc,-0.197
same,glycan array binding signal (z-score),Glc(a1-6)Glc(a1-6)Glc,-0.201
same,glycan array binding signal (z-score),[19],-0.198
same,glycan array binding signal (z-score),[20],-0.194
same,glycan array binding signal (z-score),[21],-0.191
same,glycan array binding signal (z-score),GlcNAc(b1-3)Fuc,-0.185
same,glycan array binding signal (z-score),[22],-0.176
same,glycan array binding signal (z-score),[23],-0.163
same,glycan array binding signal (z-score),[24],-0.207
same,glycan array binding signal (z-score),GlcNAc(b1-3)GalNAc,-0.214
same,glycan array binding signal (z-score),[25],-0.166
same,glycan array binding signal (z-score),[26],-0.198
same,glycan array binding signal (z-score),[27],-0.196
same,glycan array binding signal (z-score),[28],-0.197
same,glycan array binding signal (z-score),[29],-0.213
same,glycan array binding signal (z-score),[30],-0.202
same,glycan array binding signal (z-score),[31],-0.12
same,glycan array binding signal (z-score),[32],-0.16
same,glycan array binding signal (z-score),[33],-0.2
same,glycan array binding signal (z-score),[34],-0.2
same,glycan array binding signal (z-score),[35],0.553
same,glycan array binding signal (z-score),[36],-0.194
